# Where “and” joins values, the source holds several entries; their conditions need not be identical. Identical values can stand only once. Unmarked numbers belong to inactive results. Records with an inconclusive call do not appear. Entries that show only a call come without a potency. Calls of active or inactive are those of the source. Calls follow the shape of the dose curve; as a rule, active = well fitted curve in the direction sought with a large enough effect in the repeat runs; inconclusive = weak or mixed curves; inactive = no such curve, though single readings can be large; an effect the other way counts as inactive or inconclusive.
# What was measured:
# [1] = Human pregnane X receptor (PXR) small molecule agonists, qHTS cell viability counter screen (AID 1346977); also: nearly all actives have a fitted effect of over 50% in size
# Method in brief: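 Fluorescence read-out (CellTiter-Fluor) of viability in PXR-Luc HepG2 cells, multiplexed with the luciferase agonist read. Compounds in DMSO added after 5hr plating; 24hr total exposure at 37C, 5% CO2.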
# [2] = Caspase-3/7 induction in HepG2 cells by small molecules, qHTS assay (AID 1346978); also: nearly all actives have a fitted effect of over 15% in size
# Method in brief: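 Wild-type HepG2 cells, 2,000/well, settled 5 hr at 37 C and 5% CO2, then compound-treated for 17 hr; caspase-3/7 activity read by luminescent Caspase-Glo 3/7 after 30 min at room temperature.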
# [3] = Caspase-3/7 induction in CHO-K1 cells by small molecules, qHTS cell viability counter screen (AID 1346979); also: nearly all actives have a fitted effect of over 35% in size
# Method in brief: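 CHO-K1 wt, 1,500 cells/well; 5hr pre-incubation 37C/5% CO2; compound pin transfer (DMSO); 16hr exposure; CellTiter-Fluor added, 1hr, fluorescence read.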
# [4] = Caspase-3/7 induction in CHO-K1 cells by small molecules, qHTS assay (AID 1346980); also: nearly all actives have a fitted effect of over 15% in size
# Method in brief: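 Wild-type CHO-K1 cells exposed to compounds for 17hr at 37 C, 5% CO2. Caspase-3/7 activity then measured by Caspase-Glo 3/7 luminescence after 30min at room temperature.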
# [5] = Caspase-3/7 induction in HepG2 cells by small molecules, qHTS cell viability counter screen (AID 1346981); also: nearly all actives have a fitted effect of over 30% in size
# Method in brief: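 Viability determined by CellTiter-Fluor fluorescence in HepG2 wells also used for the luminescent Caspase-Glo 3/7 read. Compounds were present for 16 hr at 37 C, 5% CO2 before reagent addition.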
# [6] = biological target: Nuclear receptor subfamily 1 group I member 2 (Homo sapiens) (UniProt O75469); experiment: Human pregnane X receptor (PXR) small molecule agonists, qHTS assay (AID 1346982); also: nearly all actives have a fitted effect of over 35% in size
# Method in brief: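 Compound-induced hPXR transactivation of a CYP3A4 luciferase reporter was scored in HepG2 PXR-Luc cells over 24 hr at 37 C, 5% CO2, by luminescence.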
# [7] = biological target: Cytochrome P450 2D6 (Homo sapiens) (UniProt P10635); experiment: Cytochrome P450 Family 2 Subfamily D Member 6 (CYP2D6) small molecule antagonists: luciferase reporter qHTS assay (AID 1671196); also: nearly all actives have a fitted effect of over 50% in size
# Method in brief: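 Each well received CYP2D6 with its proluciferin substrate and chemical, sat 10 min, then got NADPH regeneration solution for 1 h at room temperature. Luminescence in RLU served as the activity measure.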
# [8] = biological target: Nuclear receptor subfamily 1 group I member 2 (Rattus norvegicus) (UniProt Q9R1A7); experiment: Rat pregnane X receptor (rPXR) activation by small molecules, qHTS assay (AID 1346983); conditions: rPXR luciferase reporter cells, One-Glo luminescence, 24 h; max activation: active compounds read high; also: nearly all actives have a fitted effect of over 20% in size
# Method in brief: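 Cell-based rPXR activation assay: rPXR cells, 2,000 per well, rested 5hr at 37 C, then exposed to compounds in DMSO for 24 hr at 37 C. Luciferase activity read by One-Glo luminescence after 30 min at room temperature.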
# [9] = biological target: Nuclear receptor subfamily 1 group I member 2 (Homo sapiens) (UniProt O75469); experiment: Human pregnane X receptor (PXR) activation by small molecules, qHTS assay (AID 1346985); also: nearly all actives have a fitted effect of over 40% in size
# Method in brief: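 DPX-2 cells (HepG2 co-transfected with a PXR response element and a CYP3A4-promoter luciferase construct) were seeded at 2,000 per well, rested 5 hr at 37C, then exposed to DMSO-dissolved compounds for 24 hr. Activation was read as luciferase luminescence.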
# [10] = biological target: Nuclear receptor subfamily 1 group I member 2 (Homo sapiens) (UniProt O75469); experiment: CYP3A4 induction through human pregnane X receptor (PXR) by small molecules, qHTS assay (AID 1346984); also: nearly all actives have a fitted effect of over 40% in size
# Method in brief: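 Readings come from a luciferase reporter: DPX-2 cells, which are HepG2 cotransfected with PXR and a CYP3A4-promoter construct, were exposed to test compounds for 24 h at 37C before One-Glo detection.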
# Potency is read from the fitted curve at half-maximal effect.
# Cytochrome P450 2D6 (Homo sapiens), sequence (P10635 whole entry, looked up): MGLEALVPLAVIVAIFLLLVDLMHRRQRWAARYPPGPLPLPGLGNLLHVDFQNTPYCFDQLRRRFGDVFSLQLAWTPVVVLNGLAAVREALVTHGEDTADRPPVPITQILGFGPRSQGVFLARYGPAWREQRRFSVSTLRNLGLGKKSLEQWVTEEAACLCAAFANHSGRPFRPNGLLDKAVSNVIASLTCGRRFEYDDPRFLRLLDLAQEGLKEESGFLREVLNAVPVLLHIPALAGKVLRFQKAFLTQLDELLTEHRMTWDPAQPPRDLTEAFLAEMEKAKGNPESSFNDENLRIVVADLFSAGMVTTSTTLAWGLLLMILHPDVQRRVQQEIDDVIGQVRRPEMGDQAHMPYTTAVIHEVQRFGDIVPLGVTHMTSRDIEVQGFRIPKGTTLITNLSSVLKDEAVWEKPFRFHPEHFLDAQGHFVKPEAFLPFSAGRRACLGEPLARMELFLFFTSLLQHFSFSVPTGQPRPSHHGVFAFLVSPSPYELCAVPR
# Nuclear receptor subfamily 1 group I member 2 (Rattus norvegicus), sequence (Q9R1A7 whole entry, looked up): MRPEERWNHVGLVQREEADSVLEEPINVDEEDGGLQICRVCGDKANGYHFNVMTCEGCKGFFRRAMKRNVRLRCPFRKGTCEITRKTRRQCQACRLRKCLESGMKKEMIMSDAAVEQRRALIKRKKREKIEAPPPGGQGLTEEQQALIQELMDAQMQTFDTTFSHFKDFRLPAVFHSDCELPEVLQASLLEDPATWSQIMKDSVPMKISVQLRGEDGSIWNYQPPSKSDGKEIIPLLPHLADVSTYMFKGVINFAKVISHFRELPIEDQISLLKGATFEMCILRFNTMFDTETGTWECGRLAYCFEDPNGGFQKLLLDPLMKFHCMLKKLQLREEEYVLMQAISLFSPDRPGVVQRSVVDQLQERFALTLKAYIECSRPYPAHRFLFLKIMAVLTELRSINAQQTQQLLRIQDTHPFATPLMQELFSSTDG
Compound,Potency [1],Potency [2],Potency [3],Potency [4],Potency [5],Potency [6],Potency [7],max activation [8] [%],Potency [9],Potency [10],Potency [8],caspase-3/7 activation [4],activation [6]
CC(=O)OCC(C)OC(C)=O (stereo not drawn),inactive,inactive,inactive,inactive,inactive,inactive,inactive,,,,,,
CC(=O)SC[C@@H](Cc1ccccc1)C(=O)NCC(=O)OCc1ccccc1,inactive,inactive,inactive,inactive,inactive,inactive,1.1 µM (active),-6.71,inactive,,,,
CC[C@H]1O[C@]2(CC[C@@H]1C)C[C@@H]1C[C@@H](C/C=C(\C)C[C@@H](C)/C=C/C=C3\CO[C@@H]4[C@H](O)C(C)=C[C@@H](C(=O)O1)[C@]34O)O2,27.1 µM (active),30.4 µM (active),17.1 µM (active),13.6 µM (active),42.9 µM (active),6.06 µM (active),,,,,,,
CCCCC(CC)CN=C(N)NC(N)=NCCCCCCN=C(N)NC(N)=NCC(CC)CCCC (stereo not drawn),16.8 µM (active),inactive,16.8 µM (active),inactive,26.6 µM (active),inactive,1.23 µM (active),-27.3,inactive,inactive,,,
Cc1[nH]nc2c1N=C(c1ccccc1Cl)c1cc([N+](=O)[O-])ccc1N2,13.7 µM (active),17.2 µM (active),21.7 µM (active),19.3 µM (active),19.3 µM (active),6.11 µM (active),,,,,,,
CC(=O)N1CCN(c2ccc(OC[C@H]3CO[C@](Cn4ccnc4)(c4ccc(Cl)cc4Cl)O3)cc2)CC1,27.3 µM (active),68.6 µM (active),27.3 µM (active),inactive,61.1 µM (active),inactive,,-4.95,inactive,inactive,,,
O=C1c2c(O)ccc(Nc3ccc(CCO)cc3)c2C(=O)c2c([N+](=O)[O-])ccc(O)c21,43.3 µM (active),inactive,54.5 µM (active),inactive,54.5 µM (active),,,,,,,,
CC[C@H](c1ccc(O)cc1)[C@@H](CC)c1ccc(O)cc1,inactive,inactive,68.6 µM (active),inactive,inactive,61.1 µM (active),inactive,-4.59,,inactive,,,
Clc1ccc2nsnc2c1NC1=NCCN1,inactive,inactive,inactive,inactive,inactive,inactive,12.3 µM (active),-3.32,inactive,inactive,,,
Clc1ccccc1C(c1ccccc1)(c1ccccc1)n1ccnc1,17.2 µM (active),inactive,8.63 µM (active) and 7.5 µM (active),inactive,48.6 µM (active),770 nM (active) and 11.9 µM (active),39.9 µM (active),,3.98 µM (active),inactive,3.98 µM (active),,
NNC(=O)c1cccc(C(=O)NN)c1,inactive,inactive,inactive,inactive,inactive,inactive,,,,,,,
C=CC(=O)OCCn1c(=O)n(CCOC(=O)C=C)c(=O)n(CCOC(=O)C=C)c1=O,27.3 µM (active),24.3 µM (active),4.33 µM (active),2.43 µM (active),27.3 µM (active),8.63 µM (active),inactive,,,,,,
O=C(N/N=C/c1ccccc1O)c1ccncc1,inactive,inactive,7.5 µM (active),inactive,inactive,inactive,27.5 µM (active),-3.33,inactive,inactive,,,
Cc1cc(O)c(Cl)c(C)c1Cl,inactive,inactive,inactive,inactive,inactive,inactive,inactive,,,,,,
CC(C)(C)NC(=O)[C@@H]1C[C@@H]2CCCC[C@@H]2CN1C[C@@H](O)[C@H](Cc1ccccc1)NC(=O)[C@H](CC(N)=O)NC(=O)c1ccc2ccccc2n1,19.6 µM (active),69.5 µM (active),19.6 µM (active),61.9 µM (active),27.7 µM (active),24.7 µM (active),,7.59,,inactive,,,
O=Cc1cc(O)ccc1Br,inactive,inactive,inactive,inactive,inactive,,,,,,,,
O=C(c1ccc(F)cc1)C1CCN(CCn2c(=O)[nH]c3ccccc3c2=O)CC1,inactive,inactive,inactive,inactive,inactive,inactive,,,,,,,
O=c1cc(-c2ccc(O)cc2)oc2cc(O)cc(O)c12,39.8 µM (active) and 27.3 µM (active),inactive,55.2 µM (active) and 43.3 µM (active),inactive,27.7 µM (active) and 61.1 µM (active),24.7 µM (active) and 24.3 µM (active),64.1 µM (active),,,,,,
COc1cccc2c1C(=O)c1c(O)c3c(c(O)c1C2=O)C[C@@](O)(C(=O)CO)C[C@@H]3O[C@H]1C[C@H](N)[C@H](O[C@@H]2CCCCO2)[C@H](C)O1,1.68 µM (active),2.37 µM (active),6.68 µM (active),inactive,8.41 µM (active),inactive,,,,inactive,,,
[O-][n+]1ccccc1SSc1cccc[n+]1[O-],0.184 µM (active),0.291 µM (active),0.073 µM (active),,4.11 µM (active),,2.13 µM (active),-9.36,11.2 µM (active),inactive,,-5.93% [at 19 µM],-49.4% [at 19 µM]
COC(=O)C1=C(C)NC(C)=C(C(=O)OCC(C)C)C1c1ccccc1[N+](=O)[O-] (stereo not drawn),61.1 µM (active),inactive,61.1 µM (active) and 29.8 µM (active),inactive,54.5 µM (active),,,,,,,,

Compound,Potency [1],Potency [2],Potency [3],Potency [4],Potency [5],Potency [6],Potency [7],max activation [8] [%],Potency [9],Potency [10],Potency [8],caspase-3/7 activation [4],activation [6]
CCOC(=O)O[C@]1(C(=O)OCCl)CC[C@H]2[C@@H]3CCC4=CC(=O)C=C[C@]4(C)[C@H]3[C@@H](O)C[C@@]21C,inactive,inactive,inactive,inactive,inactive,5.96 µM (active),inactive,-1.8,14.1 µM (active),inactive,,,
Cc1cc(C2CCCCC2)n(O)c(=O)c1,26.6 µM (active),inactive,23.7 µM (active),inactive,inactive,inactive,inactive,-2.39,inactive,inactive,,,
Cc1cc(O)c2ccccc2c1O,16.8 µM (active),inactive,10.6 µM (active),inactive,33.5 µM (active),inactive,17.4 µM (active),10,inactive,1.58 µM (active),,,
COC(=O)c1cc(Cl)ccc1OC,inactive,inactive,inactive,inactive,inactive,inactive,,,,,,,
O=[N+]([O-])c1ccccc1Nc1ccccc1,inactive,inactive,inactive,inactive,inactive,48.3 µM (active),,,,,,,
CCCN(CCC)c1c([N+](=O)[O-])cc(C(F)(F)F)c(N)c1[N+](=O)[O-],48.4 µM (active),60.9 µM (active),43.1 µM (active),54.3 µM (active),54.3 µM (active),4.84 µM (active),,,,,,,
CS(=O)(=O)CCNCc1ccc(-c2ccc3ncnc(Nc4ccc(OCc5cccc(F)c5)c(Cl)c4)c3c2)o1,26.6 µM (active),33.5 µM (active),23.7 µM (active),inactive,29.8 µM (active),,,,,,,,
Cc1onc(-c2c(Cl)cccc2Cl)c1C(=O)N[C@@H]1C(=O)N2[C@@H]1SC(C)(C)[C@@H]2C(=O)O,inactive,inactive,inactive,inactive,inactive,inactive,,,,,,,
NC(=O)NS(=O)(=O)c1ccc(N)cc1,inactive,inactive,inactive,inactive,inactive,inactive,inactive,-4.58,inactive,inactive,,,
CN(C)[C@@H]1C(=O)C(C(N)=O)=C(O)[C@@]2(O)C(=O)C3=C(O)c4c(O)ccc(Cl)c4[C@@H](O)[C@H]3C[C@@H]12,inactive,inactive,inactive,inactive,inactive,inactive,inactive,-0.517,inactive,inactive,,,
On1ccccc1=S,0.762 µM (active),1.71 µM (active),0.428 µM (active),inactive,15.2 µM (active),,,,,,,,
CC(C)(C)CC(C)(C)c1ccc(O)c(Cc2ccc(Cl)cc2Cl)c1,18.8 µM (active),26.6 µM (active),18.8 µM (active),21.1 µM (active),29.8 µM (active),2.37 µM (active),,-0.0398,,inactive,,,
N#CSc1ccc(N)c([N+](=O)[O-])c1,30.8 µM (active),inactive,38.8 µM (active),inactive,54.8 µM (active),12.3 µM (active),,,,,,,
COc1cc(/C=C/C(=O)O[C@H]2CC[C@]34C[C@]35CC[C@]3(C)[C@@H]([C@H](C)CCC=C(C)C)CC[C@@]3(C)[C@@H]5CC[C@H]4C2(C)C)ccc1O,inactive,15 µM (active),inactive,inactive,inactive,inactive,inactive,-10.7,inactive,inactive,,,
Fc1ccc(C(c2ccc(F)cc2)N2CCN(C/C=C/c3ccccc3)CC2)cc1,29.8 µM (active),inactive,33.5 µM (active),inactive,,,,,,,,,
CCCCCCCCCCCCCCCS(=O)(=O)Oc1ccccc1,inactive,inactive,inactive,inactive,inactive,inactive,inactive,,,,,,
CCC(C)(C)C1CCCCC1OC(C)=O (stereo not drawn),inactive,inactive,inactive,inactive,inactive,inactive,inactive,,,,,,
O=C(Nc1cccc([N+](=O)[O-])c1)c1cc2ccccc2cc1O,3.86 µM (active),inactive,4.33 µM (active),inactive,6.11 µM (active),6.11 µM (active),25.2 µM (active),,,,,,
Cc1cc(CCN2CCN(c3nsc4ccccc34)CC2)cc2c1NC(=O)CC2(C)C,27.3 µM (active),inactive,24.3 µM (active),inactive,61.1 µM (active),19.3 µM (active),17.8 µM (active),,,,,,
CC(C)(C)C(=O)OCOC(=O)C1N2C(=O)CC2S(=O)(=O)C1(C)C (stereo not drawn),inactive,inactive,inactive,inactive,inactive,inactive,inactive,,,,,,
Cc1cc2c(cc1C(F)(F)F)N(C(=O)Nc1ccc(Oc3cccnc3C)nc1)CC2,43.9 µM (active),inactive,24.7 µM (active),inactive,27.7 µM (active),13.9 µM (active),22.8 µM (active),,,,,,

# From PubChem BioAssay (Tox21)
